In ChEMBL document CHEMBL4513216, “Probing the Open Global Health Chemical Diversity Library for Multistage-Active Starting Points for Next-Generation Antimalarials” (ACS Infect Dis, 2020):
The campaign covered roughly 68,000 compounds. About 2,700 (4%) showed an effect of 50% or more. This excerpt belongs to a sample that is enriched for strong results.

Tested on: Plasmodium berghei
Assay: Screen against P. berghei liver stage (PbLuc), transformed with Luciferase, at 2uM
Assay type: functional, HepG2
Conditions: tested at 2 uM

| Compound | INHIBITION [%] |
| --- | --- |
| O=C(NCC1CCOC1)c1csc(Cc2ccccc2)n1 (stereo not given) | 28.14 |
| CCn1c(C2CCCN(Cc3ccnc4ccccc34)C2)nn(C)c1=O (stereo not given) | 17.48 |
| Cc1cc(C(=O)N2CCC3(CC2)c2nc[nH]c2CCN3CC(C)C)no1 | 37.63 |
| O=C(c1cnc(-c2cccs2)s1)N1CCCC(n2cccn2)C1 (stereo not given) | 42.18 |
| COc1cccc2c1OCC(C(=O)N(Cc1ccncc1)CC(C)C)C2 (stereo not given) | 17.2 |
| CC(C)NC(=O)N1C[C@@H](F)[C@@H](OCc2nc3ccccc3o2)C1 | 16.47 |
| CC(C)c1nnc2n1CCN(CC(=O)N1CCc3sccc3C1)C2 | -38.92 |
| NC(=O)N1CCCC(c2nc(-c3cccnn3)no2)C1 (stereo not given) | 19.39 |
| COCc1cccc(NCc2cccnc2)c1 | -12.52 |
| Nc1ncccc1C(=O)NCc1cccc(Br)c1 | -3.16 |
| Cn1cccc1C(=O)N1CCO[C@@H]2CN(Cc3ccco3)C[C@@H]2C1 | 35.64 |
| Cn1ncnc1-c1ccnc(N2CCC(C(O)c3cccs3)CC2)n1 (stereo not given) | 39.98 |
| O=C1CC2(CCN(Cc3ccco3)C2)CN1c1ccc2c(c1)OCO2 (stereo not given) | 14.06 |
| CN(C)c1ncccc1CNC(=O)NCc1ccco1 | 37.15 |
| CC(C)NC(=O)N1CCN(CC2CC2)CC2(CNC(=O)C2)C1 (stereo not given) | 13.38 |
| CC(=O)N1CC2(CCN(C(=O)c3ccoc3)C2)C1 | 67.62 |
| O=C(Cc1ccc2c(c1)CCO2)N1CCCC(n2cccn2)C1 (stereo not given) | 52.52 |
| CN(CCSc1ccccc1)C(=O)c1cn2c(n1)CNCC2 | 54.29 |
| Cc1cc(CS(=O)(=O)NCC2CCCCC2)on1 | 10.22 |
| CCCc1noc(C(C)S(=O)(=O)Cc2nc(C3CC3)no2)n1 (stereo not given) | -7.66 |
| CC(C)NC(=O)[C@@H]1C[C@@H](N)CN1C(=O)c1cc2c([nH]c1=O)CCCC2 | 31.65 |
| O=c1[nH]nc(C2CC2)n1-c1cccc(Cl)c1 | -21.72 |
| Cc1cc(N2CCN(C(=O)c3cnn(C(C)C)c3)CC2)cc(C)n1 | 44.95 |
| c1ccc(Cc2noc(CCNC3CCOC4(CCOCC4)C3)n2)cc1 (stereo not given) | -7.16 |
| CC(C)NC(=O)N1C[C@@H]2C[C@H](C(=O)N3CCCC3)[C@H](C1)O2 | -17.24 |
| CCOc1c(OC)cc(C=Cc2ncc(C(=O)NC)s2)cc1OC | 39.56 |
| Brc1cccc(C2(CNCc3cc[nH]c3)CCOCC2)c1 | 10.93 |

| Compound | INHIBITION [%] |
| --- | --- |
| CC(C)N1CCOC[C@H]1c1nc(C(C)(C)C)c[nH]1 | -0.14 |
| C[C@H]1CN2C[C@H](O)CC2CN1Cc1ccc2nccnc2c1 (stereo not given in full) | -36.08 |
| Cc1cc(C2CCCN(CCc3ccccn3)C2)n[nH]1 (stereo not given) | -12.48 |
| Cc1ncc(CN2CCOC(CNc3cccnn3)C2)s1 (stereo not given) | 58.05 |
| COC(=O)c1c(C(F)(F)F)cnc(OC)c1Cl | 53.54 |
| CN(CCn1cccn1)S(=O)(=O)c1cccc(Cl)c1C#N | -26.2 |
| Cc1cncc(C(=O)N2CC[C@@]3(C[C@H](NS(C)(=O)=O)CCO3)C2)c1 | 17.83 |
| COc1ccc(CNc2nnc(CC(C)(C)C)o2)cc1C#N | 55.36 |
| Cn1c(C2CC2)nc2c1CCN(CCOc1ccccc1C#N)C2 | -16.16 |
| CSc1ccccc1C(=O)N(C)Cc1nncn1C(C)C | 36.79 |
| CCn1nc(C)c2c1cnn2CCNS(=O)(=O)c1cccs1 | 61.77 |
| CCc1nc(CN(C(C)=O)C2CCN(CCc3cnn(C)c3)C2)no1 (stereo not given) | -10.66 |
| CCNC(=O)N1CCC(NC(=O)NCCc2cc(F)cc(F)c2)C1 (stereo not given) | 24.82 |
| Cc1nc(C(=O)N2CC[C@@]3(C[C@@H](NS(C)(=O)=O)CCO3)C2)cs1 | 68.95 |
| Cc1ccccc1CS(=O)(=O)CC(=O)N(C)Cc1ccccc1F | -38.35 |
| CCc1nnc2n1CCN(C(=O)c1cc(C)n(-c3ccccc3)c1C)C2 | -68.26 |
| Cc1cnn(CC2CCCCN2C(=O)c2ccccc2-n2cccn2)c1 (stereo not given) | 37.68 |
| CC(C)C(NC(=O)Cn1ccc(=O)n(C)c1=O)c1ccc(F)cc1 (stereo not given) | -56.99 |
| CN(Cc1cc(F)ccc1F)CC(C)(CO)CO | 50.59 |
| O=C1CCC2(CCCN(CCc3ccccc3)C2)N1Cc1cccnc1 (stereo not given) | 42.18 |
| Cc1cccc(CNc2nnc(C(C)C)o2)c1 | 3.62 |
| Cn1c2ccccc2c2ncn(CCCN3CCOCC3)c(=O)c21 | 23.65 |
| CN(C)CCNC(=O)c1ccccc1NC(=O)c1cc(Cl)ccc1Cl | 13.39 |
| CCCNC(=O)CCNC(=O)c1ccccc1N1CCOCC1 | -21.71 |
| COc1cc(CNC(=O)Nc2nnc(C(C)C)s2)ccc1O | -33.43 |
| O=C(NCCc1ccncc1)C1CCN(Cc2ccco2)CC1 | -0.55 |
| Cn1cc(C(=O)N2CC[C@@H]3[C@@H]2CCN3Cc2ccccc2)cn1 | 28.85 |

| Compound | INHIBITION [%] |
| --- | --- |
| Cn1cc(CNC2CCc3ncnn3C2)c(-c2cccnc2)n1 (stereo not given) | 13.53 |
| Cc1ccc(-c2nc(CN3CCn4c(nnc4C4CC4)C3)cs2)o1 | -110.74 |
| Cc1noc([C@H]2C[C@H]3OCC[C@H]3N(S(C)(=O)=O)C2)n1 | 25.58 |
| Cc1cccc(NCC(=O)Nc2cc(F)ccc2F)c1C(N)=O | 38.91 |
| CC(C)(C)CNCC1(O)CCCN(Cc2ccccc2F)C1=O (stereo not given) | 36.66 |
| CN1CCCN(C(=O)NCCNc2cnccn2)CC1 | 12.88 |
| CCn1cc(S(=O)(=O)N2CCC3(CCCN(CC4CCC4)C3=O)C2)cn1 (stereo not given) | 13.58 |
| CC(=O)N1CC(Cc2nccc3ccn(C)c23)C1 | 20.08 |
| O=C(c1cccc(F)c1)N1CC[C@H]2[C@H]1CCN2CC1CCOCC1 | 13.04 |
| COc1ccc2[nH]cc(C(=O)CNc3nc(C)cs3)c2c1 | 20.71 |
| Cc1cnn(C2CCCN(C(=O)c3ccc(N4CCCC4)nn3)C2)c1 (stereo not given) | -104.9 |
| Cc1nc(C)n(CC2CCCCN2CC(=O)Nc2cccnc2)n1 (stereo not given) | -12.75 |
| Cc1ccc(C2COCCN2C(=O)c2ccc(C#N)cc2)o1 (stereo not given) | 54.44 |
| CNc1cncc(C2CCCN2S(=O)(=O)c2ccc(F)cc2)n1 (stereo not given) | 2.8 |
| CC(C)n1nc(CN2CCOCC2)c2c1CN(Cc1ccsc1)C2 | 72.91 |
| c1cncc(COCc2nnc3n2CCN(Cc2cccs2)C3)c1 | 29.95 |
| COCCN1C[C@@H]2CC[C@H]1CN(Cc1nc3ccccc3n1C)C2 | 20.14 |
| Cc1ccc(CNC(C)c2cc(F)ccc2N2CCN(C)CC2)o1 (stereo not given) | 60.84 |
| CC(C)[C@@H]1CN(C(=O)NCc2ccco2)C[C@H]1N(C)C | 52.08 |
| CCCNC(=O)N1CCc2ccc(S(=O)(=O)N3CCN(C)CC3)cc2C1 | 30.62 |
| CCc1nnc2n1CCN(C(=O)C(C)COCc1ccccc1)C2 (stereo not given) | -32.2 |
| CC(=O)Nc1ccc(CNC2CC(=O)N(Cc3cccc(F)c3)C2)cc1 (stereo not given) | -34.5 |
| COCCCN1CCN([C@@H]2c3ccccc3C3(CCNCC3)[C@H]2O)CC1 | -13.79 |
| CNC(=O)[C@H]1C[C@@H]2CN(S(=O)(=O)c3ccccc3)C[C@@H]2N1C(C)=O | 5.52 |
| CCOC(=O)N1CCc2ccccc2C12CCNCC2 | 4.38 |
| Cc1nc(N2CCC(O)(c3ccc(F)cc3)CC2)c2c(C)nn(C)c2n1 | 15.92 |
| COCCNc1c(C#N)c2c(c3nncn13)CN(C)CC2 | 18.59 |

| Compound | INHIBITION [%] |
| --- | --- |
| Cc1nc(N2CCN(C(=O)c3ccco3)CC2)c2c(n1)c(C)nn2C | 1.77 |
| O=C(c1cn(CC(=O)N2CCCC2)c2ccccc12)C1CC1 | 54.29 |
| CC1CCN(C(=O)[C@H]2CC[C@@H]3[C@@H](CCN3Cc3nccs3)O2)CC1 | 53.46 |
| Cn1cc(CNC2CCc3ncnn3C2)c(-c2ccncc2)n1 (stereo not given) | 49.88 |
| CN(Cc1nc2ccccc2o1)C1CCCN(c2cccnn2)C1 (stereo not given) | -16.72 |
| COC(=O)C1CN(CC(=O)Nc2cccc(OC)c2)c2ccccc21 (stereo not given) | 43.88 |
| O=C1N(CC2CCCC2)CCC12CCN(c1ncc(F)cn1)CC2 | 61.15 |
| Cc1cncc(C(=O)N2CCO[C@H]3[C@H](Oc4ccccn4)CC[C@@H]32)c1 | 28.88 |
| CCC(C(=O)NC(C)(C)C)n1ccc2ncccc2c1=O (stereo not given) | 8.09 |
| Cc1c(F)cccc1S(=O)(=O)NC(C)(C)CN | 36.53 |
| Cc1ccc2nc(CN3CCN(C4CCCCC4)C(=O)C3)cc(O)c2c1 | -17.17 |
| COC(=O)NCC1CCC2(CCNCC2)O1 (stereo not given) | 61.7 |
| Cc1ccccc1[C@@H]1CN(Cc2ccc(C(F)(F)F)nc2)C[C@H]1C(=O)O | 67.28 |
| CCN(CC)c1nc2sc(C(=O)NCC(=O)OC)cc2s1 | 5.1 |
| CC(C)c1noc(CNc2ccc(OC(F)F)cc2OC(F)F)n1 | -70.61 |
| COc1ccc(OC)c(C(C)NC(=O)Nc2nnc(C)s2)c1 (stereo not given) | -10.7 |
| CN(C)c1cc2c(nn1)CCN(C(=O)c1cc3c(s1)CCOC3)C2 | 56.05 |
| O=C(CC1C=CCC1)N1CCc2ncnc(NCc3ccon3)c2CC1 (stereo not given) | 42.26 |
| O=C(c1cccnc1O)N1CCN(Cc2ccccc2F)CC1 | -24.15 |
| CN(C)CC1CN(Cc2nc(-c3ccccn3)no2)CCO1 (stereo not given) | 69.11 |
| C=C/C=c1\c(=C/C)oc2c(NCc3ccccc3)ncnc12 | 24.34 |
| O=C(Cc1csc(-c2ccco2)n1)N1CCN(CCO)CC1 | -27.91 |
| COCCN1C[C@H]2CCN(C(=O)c3cc(C)on3)CC[C@H]2S1(=O)=O | 63.35 |
| CN1CCN(S(=O)(=O)c2cncc(F)c2)c2ccccc2C1 | 52.73 |
